Reference: PubChem BioAssay AID2685 (National Center for Advancing Translational Sciences (NCATS), 2010)
Out of some 320,000 compounds screened, about 2,100 (0.66%) were called active. Not shown: some 53% with an inconclusive outcome. Calls follow the shape of the dose curve; as a rule, active = well fitted inhibition curve with a large enough effect in the signal ratio, with a control signal flat (not every such curve was filed as active); inconclusive = small, poorly fitted or top-dose-only effect, or effect the other way, or a change in a side signal; inactive = flat fitted curve, though single readings scatter; the % refers to the signal ratio. This excerpt belongs to a sample that is enriched for actives.
Potency is read from the fitted curve at half-maximal effect.

Test: qHTS Assay for Lipid Storage Modulators in Drosophila S3 Cells;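 as to cell number change: cells counted by Cell Tracker Red CMTPX staining in the red channel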; as to lipid storage change, negative = inhibition: % is scaled to controls: 0 for no effect and ±100 for the full control effect
Conditions: BODIPY lipid droplet fluorescence, 18-24 h, cells fed with added oleic acid; cell number change: measured here: cell count max response; series mostly up to 46.1 µM
Outline: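 Drosophila S3 cells got compounds at several concentrations plus oleic acid (400 uM solution). Laser-scanning cytometry with 488 nm excitation read lipid droplets at 500-530 nm and cells at 575-640 nm. Percent activity was relative to 20 uM Triacsin C.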
For `Cc1ccc[n+](CC(=O)c2ccc(Cl)cc2)c1`, the Potency was “inactive” and the cell number change was 2.36%.
With `Cc1cc(OC(C)C(=O)NCC(O)c2ccccc2)c2c(C)cc(=O)oc2c1` (centres undefined) the Potency was “inactive” and the cell number change was 6.57%.
For `CCCOc1ccc(N2C(=O)CC(N3CCOCC3)C2=O)cc1` (centres undefined), the Potency was “inactive” and the cell number change was 5.36%.
For `Cc1ccc2occ(/C=N/NC(=O)c3ccccc3Br)c(=O)c2c1`, the Potency was “inactive”.
With `COc1cc(CC(=O)NCc2ccco2)cc(OC)c1OC` the Potency was “inactive”.
With `O=C(CNc1ccc2ccccc2c1)N/N=C/c1ccc([N+](=O)[O-])o1` the Potency was “inactive”.
With `CCCCn1c(N)c(N(CCOC)C(=O)C2CCN(S(=O)(=O)c3ccc(C)cc3C)CC2)c(=O)[nH]c1=O` the lipid storage change, negative = inhibition was 17.2% [at 0.0737 µM] (inactive).
In the case of `CC(C)c1ccc(/C=N/NC(=O)CC(=O)NC2CCCCC2)cc1`, the Potency is reported as “inactive” and the cell number change is reported as 0.119%.
For `Cc1ccc(CNC(=O)CN2C(=O)c3ccccc3S2(=O)=O)cc1`, the Potency was “inactive” and the cell number change was 20.7%.
In the case of `CCc1cc(=O)oc2cc(OCC(=O)NCCCN3CCCC3=O)ccc12`, the Potency is reported as “inactive” and the cell number change is reported as 3.54%.
For `CCc1cc(C(=O)Nc2nc(-c3ccccn3)cs2)sc1C`, the Potency was 5.17 µM (active) and the cell number change was 3.52%.
For `Cc1cc[n+](-c2nc3ccccc3nc2[N-]S(=O)(=O)c2cccs2)cc1C`, the Potency was “inactive” and the cell number change was -0.563%.
For `COC(=O)[C@H](CCSC)NC(=O)NCc1ccccc1F`, the Potency was “inactive” and the cell number change was -14.5%.
For `CCCC(=O)NC(=S)Nc1ccc(C(C)=O)cc1`, the Potency was “inactive” and the cell number change was -4.91%.
For `O=C(NCCC1CCCCN1S(=O)(=O)c1ccccc1)C(=O)NC1CCCC1` (centres undefined), the Potency was “inactive” and the cell number change was -1.87%.
With `CCNS(=O)(=O)c1ccc(C(=O)OCc2cc(=O)oc3cc(OC)ccc23)cc1` the Potency was “inactive” and the cell number change was 12.6%.
In the case of `CCc1cc2c(-c3ccccc3)cc(=O)oc2cc1OC(C)C(=O)NCC1CCC(C(=O)O)CC1` (centres undefined), the Potency is reported as “inactive” and the cell number change is reported as 17.8%.
With `Cc1ccc(NC(=O)C(C)Sc2nnc(C)n2CC2CCCO2)cc1` (centres undefined) the Potency was “inactive” and the cell number change was 11.7%.
With `Cc1cccc(N2C(=O)CC(N(C(=O)c3ccco3)c3cccc(C)c3)C2=O)c1` (centres undefined) the Potency was “inactive” and the cell number change was 1.21%.
For `COc1ccccc1-c1nc(S(=O)(=O)c2ccccc2)c(N2CCOCC2)o1`, the Potency was “inactive” and the cell number change was 5.82%.
With `COc1ccccc1NC(=O)CC(NC1CCCCC1)C(=O)O` (centres undefined) the Potency was “inactive” and the cell number change was 3.03%.
With `Cc1cc(Cl)ccc1NC(=S)NCCc1ccc(Cl)cc1` the Potency was 16.4 µM (active) and the cell number change was -20.6%.
With `O=C(OCC(=O)N1CCCC1)c1cc(Cl)ccc1Cl` the Potency was “inactive” and the cell number change was 4.05%.
In the case of `O=C(O)C1CCCN(S(=O)(=O)c2ccc(-c3ccc(=O)[nH]n3)s2)C1` (centres undefined), the Potency is reported as “inactive” and the cell number change is reported as -7.22%.
With `CC(=O)NC(Cc1cccc(C)c1)C(=O)NC1CCN(C(=O)NCc2ccccc2)CC1` (centres undefined) the Potency was “inactive” and the cell number change was 5.24%.
With `Cc1ccc(-n2nnnc2SCCNS(=O)(=O)c2ccccc2)cc1C` the Potency was “inactive” and the cell number change was -14.2%.
With `O=c1cc(CN2CCOCC2)c2cc(Cl)c(O)cc2o1` the Potency was “inactive” and the cell number change was -11.3%.
With `Cc1ccc2c(c1)S/C(=C\c1cccc[n+]1C)N2CCO` the Potency was “inactive” and the cell number change was -6.57%.
With `CCCn1c(N)c(C(=O)CSc2nnc(C3CC3)n2Cc2ccccc2)c(=O)[nH]c1=O` the Potency was “inactive” and the cell number change was 7.78%.
In the case of `Cc1oc2c(cc(NS(=O)(=O)c3ccc4c5c(cccc35)C(=O)N4)c3ccccc32)c1C(=O)OC(C)C`, the Potency is reported as “inactive” and the cell number change is reported as 10.8%.
For `O=C(CCN1C(=O)/C(=C/c2cccs2)SC1=S)Nc1cccc(C(=O)O)c1`, the Potency was 0.164 µM (active) and the cell number change was -17.1%.
For `O=C(Nc1cccc(C(F)(F)F)c1)c1cccnc1NCCO`, the Potency was 9.2 µM (active) and the cell number change was 17.5%.
For `O=C1CCCC(O)=C1N=Nc1c(Cl)cc(Cl)cc1Cl`, the Potency was “inactive” and the cell number change was 2.67%.
In the case of `COc1ccc(OC)c2sc(NC(=O)c3ccc(S(=O)(=O)N4CCOCC4)cc3)nc12`, the Potency is reported as “inactive” and the cell number change is reported as 4.36%.
With `COc1ccc(-n2c(C)ccc2-c2ccccc2)cn1` the Potency was 14.6 µM (active) and the cell number change was 3.52%.
For `CCC1CN(C(=O)N2CCC(C(=O)NCCc3ccc(OC)cc3OC)CC2)c2ccccc2O1` (centres undefined), the Potency was 5.17 µM (active) and the cell number change was 1.47%.
With `c1ccc(CCNc2nc3ccccc3n3nnnc23)cc1` the Potency was “inactive” and the cell number change was -15.6%.
In the case of `CCCCCCCC(=O)NN1CCOCC1`, the Potency is reported as “inactive” and the cell number change is reported as 12.9%.
In the case of `O=C(Nc1ccccc1)c1cc(S(=O)(=O)N2CCOCC2)cs1`, the Potency is reported as “inactive”.
In the case of `CC(C)(C)C(=O)Nc1ccc(C(=O)N/N=C/c2ccccc2OC(=O)c2ccc(Cl)cc2)cc1`, the Potency is reported as “inactive” and the cell number change is reported as -1.11%.
For `CCOc1ccc(NC(=O)CSc2nc(N3CCOCC3)nc(N3CCOCC3)n2)cc1`, the Potency was “inactive” and the cell number change was 4.32%.
With `COc1ccc(OC)c(NC(=O)CC(NCCC2=CCCCC2)C(=O)O)c1` (centres undefined) the Potency was 4.61 µM (active) and the cell number change was 1.58%.
In the case of `CCCCN(C(=O)C1CC(=O)N(Cc2ccc(C)cc2)C1)c1c(N)n(CCCC)c(=O)[nH]c1=O` (centres undefined), the Potency is reported as “inactive” and the cell number change is reported as 2.26%.
In the case of `Cc1cc(-n2nc(C)cc2C)n2nc(C)c(-c3ccc(Cl)cc3)c2n1`, the Potency is reported as “inactive” and the cell number change is reported as 1.87%.
In the case of `CCOc1ccccc1NC(=O)C1CCCN(S(=O)(=O)c2ccc(-n3cnnn3)cc2)C1` (centres undefined), the Potency is reported as “inactive” and the cell number change is reported as 20.5%.
With `O=C(c1cc(COc2ccc3ncccc3c2)on1)N1CCCC1` the Potency was 7.31 µM (active) and the cell number change was -24%.
In the case of `CC(C(=O)N1CCc2ccccc2C1)N(c1ccccc1)S(C)(=O)=O` (centres undefined), the Potency is reported as 2.06 µM (active) and the cell number change is reported as -18%.
With `CCCCCCCCCCOC(=O)C[N+](C)(C)C/C=C(/C)Cl` the Potency was 2.06 µM (active) and the cell number change was -24.8%.
In the case of `Cc1cc(C)nc(Sc2ccc([N+](=O)[O-])cc2[N+](=O)[O-])n1`, the Potency is reported as 16.4 µM (active) and the cell number change is reported as -6.83%.
With `CC(=O)Nc1cccc(C(=O)NC(C)c2ccc(-n3ccnc3)cc2)c1` (centres undefined) the Potency was “inactive”.
